Compounds with a hit are over-represented: about 2.6% of the library has one in this group of screens.
TAG inh – reduces triacylglycerol accumulation in H9c2 cells | Nile Red lipid (TAG) fluorescence; cells loaded with 200 µM oleic acid | inhibition, % at 12.5 µM | 230,000 compounds, 0.66% hits;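 active means pattern-corrected inhibition of lipid staining of at least 50% with the nuclear-stain viability signal not falling by more than 50%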
Jurkat NFkB inh – lowers PMA/ionomycin-induced NF-kB signal in Jurkat cells. PMA/ionomycin-induced NF-kB luciferase reporter, luminescence. inhibition, % at 4 µM. 330,000 compounds, 0.53% hits; in the data active means inhibition above about 50%
H9c2 protect – protects H9c2 cardiomyocytes from peroxide injury; H2O2 injury protection, ATPLite, 2 h; protection from H2O2 cell death, % at 20 µM; 360,000 compounds, 0.63% hits;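 active means compounds giving at least 50% protection of heart cells from peroxide-induced death in the single-dose screen, raw or plate-pattern-corrected value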
NR2F2 inh – blocks human COUP-TFII nuclear receptor; P24468; HEK293T NGFI-A luciferase reporter, luminescence; inhibition, % at 8.6 µM; 370,000 compounds, 0.7% hits; AID 686940;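 active means inhibition above a per-plate cutoff, mean inhibition of test wells between control levels plus 3 SD, cut at about 38% in these data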;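 further: cells cotransfected with COUP-TFII expression vector driving the NGFI-A reporter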
Target sequence (P24468 whole entry, looked up): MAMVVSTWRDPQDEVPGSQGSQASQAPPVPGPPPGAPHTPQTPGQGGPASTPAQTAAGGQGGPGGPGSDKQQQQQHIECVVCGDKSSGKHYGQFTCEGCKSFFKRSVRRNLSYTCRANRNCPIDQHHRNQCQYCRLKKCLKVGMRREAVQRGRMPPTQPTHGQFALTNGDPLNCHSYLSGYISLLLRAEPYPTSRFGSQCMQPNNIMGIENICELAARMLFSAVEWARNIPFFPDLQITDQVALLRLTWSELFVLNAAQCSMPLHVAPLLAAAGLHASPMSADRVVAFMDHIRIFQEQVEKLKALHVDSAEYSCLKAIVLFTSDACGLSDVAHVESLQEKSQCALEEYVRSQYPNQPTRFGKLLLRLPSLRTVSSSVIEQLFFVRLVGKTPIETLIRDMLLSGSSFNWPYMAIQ
Gli-Sufu antag – Gli-Sufu pathway antagonism; inhibition, % at 5 µM; 340,000 compounds, 0.74% hits; Sufu-KO-LIGHT fibroblasts, Gli luciferase reporter luminescence;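 active means inhibition above about 55%, limit read from the data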
697 NFkB inh – lowers PMA/ionomycin-induced NF-kB signal in 697 B cells; 697 B-cell NF-kB luciferase reporter, 16 h; inhibition, % at 4 µM; 330,000 compounds, 0.33% hits; in the data active means inhibition above about 35%
TAG conf – triacylglycerol accumulation inhibition, confirmation; shares compounds with TAG inh; H9c2 lipid accumulation, Nile Red fluorescence; cells loaded with 200 µM oleic acid; inhibition, % at 12.5 µM; 990 compounds, 71% hits;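 active means mean inhibition across replicates of 40% or more; inactive means mean inhibition below 40%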
Of the large screens only hits and unclear results are named; the others gave an inactive call (follow-up assays come after a bar, where shown).

CCCCNC(=O)C[C@H]1C[C@@]2(C(=O)OC)C(=C[C@H](C(C)(C)C)O[C@@H]2C)N(Cc2ccccc2)C1=O	none (no result: TAG inh, Jurkat NFkB inh, H9c2 protect, Gli-Sufu antag, 697 NFkB inh)
CCC(C)(C)C1CCC2(CC1)NC(=O)N(CC(=O)NCCc1ccc(OC)c(OC)c1)C2=O (stereo not drawn)	TAG inh 53 | TAG conf 50
COCCn1cnc2c(c1=O)c1nc3ccccc3nc1n2/N=C/c1ccc(OC)c(OC)c1	TAG inh 68, H9c2 protect 51 | TAG conf 88
Cn1c(N)c(C(=O)COC(=O)c2ccc([N+](=O)[O-])o2)c(=O)n(C)c1=O	TAG inh 88 | TAG conf 101
Cc1ccc(-n2c(SCC(=O)NN=Cc3c[nH]c4ccccc34)nnc2-c2ccccc2)cc1	none (no result: TAG inh, Jurkat NFkB inh, H9c2 protect, Gli-Sufu antag, 697 NFkB inh)
COc1ccc(OC)c(NC(=O)Nc2nc(C(N)CCc3ccccc3)cs2)c1 (stereo not drawn)	none (no result: Jurkat NFkB inh, Gli-Sufu antag, 697 NFkB inh)
O=C(CCc1ccccc1-c1ccccc1CCNC(=O)c1ccccc1)NCc1ccccc1	none (no result: TAG inh, Jurkat NFkB inh, H9c2 protect, Gli-Sufu antag, 697 NFkB inh)
COc1ccccc1[C@H]1C(c2cccc(C)c2)=NN(c2ccccc2)[C@@H]1CO	TAG inh 72 (no result: Jurkat NFkB inh) | TAG conf inactive
COc1cc(C2C3=C(COC3=O)Oc3cc4c(cc32)OCO4)ccc1O (stereo not drawn)	TAG inh 55 (no result: Jurkat NFkB inh, 697 NFkB inh) | TAG conf 71
O=C(COc1ccc(Cl)cc1Cl)NN=C1c2ccccc2-c2ccccc21	TAG inh 51 | TAG conf inactive
COCCn1cnc2c(c1=O)c1nc3ccccc3nc1n2/N=C/c1ccco1	none
COc1ccccc1CCn1cnc(-c2cccc(F)c2)c1C(C)C	none (no result: TAG inh, Jurkat NFkB inh, H9c2 protect, Gli-Sufu antag, 697 NFkB inh)
O=C(Nc1cccc2ccccc12)c1ccc([N+](=O)[O-])o1	none (no result: TAG inh)
CCn1c(SCc2ccc(C(C)(C)C)cc2)nnc1-c1ccc(C(C)(C)C)cc1	none (no result: TAG inh, Jurkat NFkB inh, H9c2 protect, Gli-Sufu antag, 697 NFkB inh)
O=S1(=O)c2ccc(Br)cc2OC[C@@H](Cc2ccccc2)N1Cc1cn(CCC2OCCO2)nn1	none (no result: TAG inh, Jurkat NFkB inh, H9c2 protect, Gli-Sufu antag, 697 NFkB inh)
Cc1ccccc1OCCNc1cc(N2CC(C)NC(C)C2)ccc1[N+](=O)[O-] (stereo not drawn)	TAG inh 56 | TAG conf 62
Cc1ccc(CNC(=O)c2ccc(N3CCC4(CC3)CC(c3ccccc3)=NO4)c(NC(=O)c3ccc(Cl)c([N+](=O)[O-])c3)c2)cc1	TAG inh 51 | TAG conf inactive
CSc1nc(Oc2ccc(F)cc2)c2ccccc2n1	none (no result: TAG inh)
Cc1ccc(-c2cc(C(F)F)n3ncc(C(=O)N4CCCc5ccccc54)c3n2)cc1	TAG inh 60 | TAG conf inactive
COc1ccc(CCNC(=O)Cc2cc(OCc3ccccc3)c(OC)cc2[N+](=O)[O-])cc1OC	TAG inh 63 | TAG conf inactive
COC(=O)c1ccc2c(=O)n(CCCCCC(=O)NC3CCCCC3)c(=O)[nH]c2c1	none (no result: TAG inh, Jurkat NFkB inh, H9c2 protect, Gli-Sufu antag, 697 NFkB inh)
CCCC(=O)N1CCC[C@]2(CC[C@H](CCC#N)O2)C1	none (no result: TAG inh, Jurkat NFkB inh, H9c2 protect, Gli-Sufu antag, 697 NFkB inh)
O=C(CCl)N(CCCNC(=O)C(F)(F)F)c1ccc([N+](=O)[O-])cc1	TAG inh 68 | TAG conf 56
Cc1cc(N/N=C/c2ccc(F)cc2)nc(-n2nc(C)cc2C)n1	TAG inh 57 | TAG conf 53
Cc1nc(C)c(-c2csc(Nc3ccc(N)cc3)n2)s1	none (no result: TAG inh)
Cc1cc(C)cc(CC(=O)N2CCC2(C)C(=O)NS(=O)(=O)c2ccc(Cl)s2)c1 (stereo not drawn)	TAG inh 75 (no result: Jurkat NFkB inh, Gli-Sufu antag, 697 NFkB inh) | TAG conf inactive
O=C(N/N=C/c1ccc(Cl)cc1)c1n[nH]c2c1CCCC2	TAG inh 59 | TAG conf inactive
COc1ccc(-c2ccc3[nH]c4c(c3c2)CCN2C[C@@H]([C@H](C)OC(=O)Nc3cc(Cl)cc(Cl)c3)[C@@H](N(C)C(=O)Nc3cc(Cl)cc(Cl)c3)C[C@@H]42)cc1	TAG inh 73 (no result: Jurkat NFkB inh, Gli-Sufu antag, 697 NFkB inh) | TAG conf 84
CCC[C@H](CN[C@@H](CNC)[C@H](C)O)NCCc1ccc(OC)cc1	none
COc1cc(-c2cc(C(=O)N(C)Cc3ccccc3)c3ccccc3n2)cc(OC)c1OC	none (no result: TAG inh)
O=C1[C@@H](C2CCCCC2)[C@@H]2c3ccccc3C=NN2[C@@H]2c3ccccc3C=NN12	none (no result: TAG inh, Jurkat NFkB inh, H9c2 protect, Gli-Sufu antag, 697 NFkB inh)
COc1ccc(Oc2nc(-c3ccccn3)nc3ccccc23)cc1	TAG inh 62 | TAG conf 53
NNC(=O)CCN1CCCCC1	TAG inh 83 | TAG conf inactive
CCCCCCN(C(=O)CCCCCN1C(=O)NC(c2ccc([N+](=O)[O-])cc2)C(C(=O)OCc2ccccc2)=C1C)C(C(=O)NCCCC)C1CCCCC1 (stereo not drawn)	TAG inh 66 (no result: Jurkat NFkB inh) | TAG conf 56
O=C(NCc1nnnn1-c1ccc(F)cc1)c1ccc([N+](=O)[O-])o1	TAG inh 65 | TAG conf 82
Cc1ccc2nc(-c3ccco3)c(Cc3ccccc3C(F)(F)F)n2c1	none (no result: TAG inh, Jurkat NFkB inh, H9c2 protect, Gli-Sufu antag, 697 NFkB inh)
O=C(NC1CCCc2c1cnn2-c1ccc(F)cc1F)c1ccccn1 (stereo not drawn)	none
C=CC[C@]12C[C@@]3(O[C@H](c4ccc(C(F)(F)F)cc4)N=C3C[C@H](c3ccc(OC)cc3)[C@H]1C)N(Cc1ccncc1)C2=O	none (no result: TAG inh, Jurkat NFkB inh, H9c2 protect, Gli-Sufu antag, 697 NFkB inh)
C=CCN1C(=O)c2n[nH]c(COC)c2C1c1ccc(F)cc1 (stereo not drawn)	none (no result: TAG inh, Jurkat NFkB inh, H9c2 protect, Gli-Sufu antag, 697 NFkB inh)
COc1cc2ccccc2cc1C(=O)N/N=C/c1cccs1	TAG inh 55 (no result: Jurkat NFkB inh, Gli-Sufu antag, 697 NFkB inh) | TAG conf 64
CCC(=O)NC(Nc1sc2c(c1C(=O)OC)CCCC2)(C(F)(F)F)C(F)(F)F	TAG inh 51 | TAG conf inactive
Cc1ccc(-c2nn(-c3ccccc3)cc2CSC(=N)N)cc1	TAG inh 53 | TAG conf 109
CC(C)NS(=O)(=O)c1ccc(CCC(=O)Nc2cc(Cl)ccc2Oc2ccccc2)cc1	TAG inh 52 (no result: NR2F2 inh) | TAG conf inactive
Cc1ccc(S(=O)(=O)N2CC[C@@]3(Cc4ccccc4)Cc4ccccc4C[C@@H]23)cc1	none (no result: TAG inh, Jurkat NFkB inh, H9c2 protect, Gli-Sufu antag, 697 NFkB inh)
O=C1c2ccccc2C(=O)c2c1ccc(C(=O)N1CCCCC1)c2NCCO	TAG inh 83 | TAG conf 83
COc1cc2c(c(OC)c1OC)-c1ccc(OC)c(=O)cc1C(NC(=O)c1ccccc1)CC2 (stereo not drawn)	TAG inh 55 (no result: Jurkat NFkB inh, 697 NFkB inh) | TAG conf 69
COc1cc2c(cc1NC(=O)CSc1nnc(-c3ccccc3C)n1Cc1ccco1)oc1ccccc12	none (no result: TAG inh, Jurkat NFkB inh, H9c2 protect, Gli-Sufu antag, 697 NFkB inh)
COc1cccc(NC(=O)c2ccc(NC(C)=O)cc2)c1	none (no result: TAG inh)
COc1cc2c(c(OC)c1OC)-c1ccc(SC)c(=O)cc1C(NC=O)CC2 (stereo not drawn)	TAG inh 69 (no result: Jurkat NFkB inh, 697 NFkB inh) | TAG conf 47

Compound activity: PubChem, several laboratories
